Compound activity: PubChem BioAssay, National Center for Advancing Translational Sciences (NCATS)
An excerpt weighted towards active compounds, which were near 2.2% of everything screened.
TDP43 rescue: qHTS of TDP-43 Inhibitors | TDP-43 expressing yeast growth rescue, BacTiter-Glo, 24 h | Potency, µM (titrated, usually from 46.1 µM), without a hit: at the top dose growth rescue (activation), actives largely listed as activators | 410,000 tested, 1.8% active | AID 652104, 2013; note: % of control where 0% means no effect; nearly all actives have a fitted effect of over 50% in size
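Growth rescue of TDP-43-toxic yeast measured as ATP luminescence (BacTiter-Glo). Cells grown to mid-log in raffinose, induced in galactose at OD600=0.02, exposed to compound 24 hr at 30 deg C.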
Abeta rescue: qHTS for compounds that reverse cellular toxicity of Amyloid beta (A-beta) peptide in yeast: Primary Screen; yeast expressing A-beta42, growth rescue, OD600, 48 h; response scale: 0% DMSO, 100% iron-clioquinol control; Potency, µM (titrated, usually from 46.1 µM), hits mostly activators; 410,000 tested, 0.063% active; note: nearly all actives have a fitted effect of over 55% in size
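Growth rescue measured by 600 nm absorbance after 48 h yeast culture at 30 C with compound. Values normalized between DMSO and an equimolar ferric chloride plus clioquinol control.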
Mito fusion yeast: qHTS Assay for Small Molecule Inhibitors of Mitochondrial Division or Activators of Mitochondrial Fusion; AID 485298, 2010; 320,000 tested, 0.23% active; Potency, µM (titrated, usually from 46.1 µM), without a hit: top-dose growth rescue (activation), hits mostly activators; S. cerevisiae fusion-defective mutant growth rescue, CellTiterGlo 48 h; note: % of control where 0% means no effect; nearly all actives have a fitted effect of over 45% in size
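Growth-rescue viability read-out: after 48 h at the non-permissive 37C in glycerol/ethanol YPEG, yeast mitochondrial fusion mutants are measured by CellTiterGlo luminescence; compounds (23 nl pinned per well) restoring growth score as division inhibitors or fusion activators.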
ERG Ets-DNA blk: qHTS for Small Molecule Inhibitors of the ERG Ets/DNA interaction; Potency, µM (highest dose often 76.9 µM), for the others: at the top dose FP activity, negative = inhibition, hits mostly inhibitors; 370,000 tested, 0.028% active; AID 624246, 2012; fluorescence polarization, His-ERG Ets domain / labelled DNA; active = well fitted inhibition curve with a large enough effect in the polarisation, with a control signal flat; inconclusive = small, poorly fitted or top-dose-only effect, or effect the other way, or a change in a side signal; inactive = no such curve, though single readings can be large or run the other way; the % refers to the polarisation;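 note: polarization taken with two DNA probes labelled with fluorescein and Texas red; % of control where 0% means no effect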
Target sequence (P11308 whole entry, looked up, the tested form may be a part): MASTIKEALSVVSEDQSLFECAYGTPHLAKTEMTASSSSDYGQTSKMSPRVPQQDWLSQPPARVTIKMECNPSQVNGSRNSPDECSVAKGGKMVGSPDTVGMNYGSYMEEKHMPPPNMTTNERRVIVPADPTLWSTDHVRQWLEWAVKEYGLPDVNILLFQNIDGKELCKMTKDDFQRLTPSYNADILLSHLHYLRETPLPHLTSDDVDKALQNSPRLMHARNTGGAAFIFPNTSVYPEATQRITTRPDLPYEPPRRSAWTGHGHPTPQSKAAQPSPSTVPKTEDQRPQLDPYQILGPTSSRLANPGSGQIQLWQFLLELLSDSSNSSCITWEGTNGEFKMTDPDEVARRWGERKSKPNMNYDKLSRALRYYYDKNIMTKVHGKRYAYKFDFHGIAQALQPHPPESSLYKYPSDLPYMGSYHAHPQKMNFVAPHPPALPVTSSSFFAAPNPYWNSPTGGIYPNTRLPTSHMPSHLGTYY
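His-tagged ERG Ets domain (1 uM in the protein solution; 300mM KCl, 50mM Tris-HCl, 1mM EDTA, 1mM DTT, pH 7.5) received compound, then a probe mix of 5 nM fluorescein-DNA and 100nM Texas-615-DNA. Fluorescence polarization was read for both dyes.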
FUS yeast rescue: qHTS for Suppressors of FUS Proteinopathy: Primary screen using FUS-linked yeast assay. S. cerevisiae FUS-expressing, growth rescue, OD600, 24 h. Potency, µM (top dose mostly 76.6 µM), hits mostly activators. AID 1347120, 2019. 390,000 tested, 0.24% active;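 note: plate controls were DMSO vehicle for no effect and reference control for full effect; nearly all actives have a fitted effect of over 55% in size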
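Quantitative HTS measuring growth restoration of FUS-toxic yeast. Galactose-induced cells (OD 0.005) were exposed 24hr at 30C to compounds at several concentrations, then absorbance at 600 nm was recorded.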
aSyn yeast inh: qHTS of alpha-syn Inhibitors. Yeast expressing alpha-synuclein, growth rescue, BacTiter-Glo, 24 h. Potency, µM (top dose mostly 46.1 µM), for inactives: at the highest dose growth rescue (activation), hits mostly activators. 370,000 tested, 0.14% active. AID 652106, 2013; note: % of control where 0% means no effect; nearly all actives have a fitted effect of over 65% in size
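Rescue of yeast growth: cells expressing toxic alpha-synuclein, induced in galactose at OD600 0.02, incubated with compound 24 h at 30 C. ATP luminescence quantified growth; inhibitors of toxicity appear as activators.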
Starred values were filed as active, the others as inactive; i = inactive; ? = inconclusive; / = no result shown; ! = not confirmed by another sample; [ ] = dose if it differs, or a comment. Unless noted, calls come from the whole dose curve; as a rule, active = well fitted curve in the direction sought with a large enough effect; inconclusive = small, poorly fitted or top-dose-only effect, or another doubt; inactive = no such curve, though single readings can be large; an effect the other way counts as inactive or inconclusive. Potency is the fitted concentration of half-maximal effect.

SMILES	TDP43 rescue	Abeta rescue	Mito fusion yeast	ERG Ets-DNA blk	FUS yeast rescue	aSyn yeast inh
COc1ccc(CCNC(=O)C(=O)NCC(c2ccco2)S(=O)(=O)c2ccc(C)cc2)cc1 (centres undefined)	-10.5%	i	/	3.4%	i	/
CC(C)c1ccc(NC(=O)c2ccc(F)c(S(=O)(=O)N3CCCC3)c2)cc1	-15.3%	i	/	19.0%	i	/
CCc1ccc(-n2c(=O)c3cccnc3n2CC(=O)NCc2ccccc2)cc1	2.6%	i	/	-7.6%	i	/
Cc1cc(OCc2cc(C(=O)NC(C)c3cnn(C)c3)no2)cc(C)c1Cl (centres undefined)	31.6µM*	i	/	/	i	?
CC(C)(C)c1cccc(Cn2nnc3ccccc32)c1O	?	i	20µM*	4.1%	i	0.7%
CCSc1ccccc1C(=O)N1CCN(c2nc3ccccc3s2)CC1	17.8µM*	i	/	-1.3%	i	/
O=C(Nc1cc(Cl)cc(Cl)c1)c1cc(S(=O)(=O)NC2CCCC2)ccc1F	20µM*	i	/	-1.4%	i	/
COc1ccc(N2CCN(C(=O)c3cc(-c4ccc(F)cc4)[nH]c3C)CC2)cc1	?	i	6.7%	15.8%	?	17.1%
Fc1cc(Br)ccc1Nc1c2c(nc3nc(-c4cccs4)nn13)CCCC2	20µM*	i	/	5.7%	i	/
NS(=O)(=O)c1ccc(Sc2ccc3c(c2)CCC3)nc1	15.8µM*	i	21.8%	-25.2%	i	-0.5%
C/C(Cl)=C\Cn1c(O)c(N=NC(N)=S)c2ccccc21	17.8µM*	i	-7.7%	4.6%	i	13.6%
Cc1ccc(C)c(CSc2nnc3[nH]c(=O)cc(C)n23)c1	22.3%	i	/	-0.8%	i	/
CCOc1ccc2nc(N3CCN(C(=O)c4ccco4)CC3)sc2c1	?	i	/	1.0%	i	/
CCc1c(C)nc2ncnn2c1NC1CCCc2ccccc21 (centres undefined)	22.3%	12.6µM*	-9.6%	-4.0%	i	7.7%
Oc1ccc(-c2csc(Nc3ccccn3)n2)cc1	?	i	-4.4%	-4.4%	i	-13.8%
O=C(Nc1ccc(Cl)cc1Cl)Nn1cnnc1	0.6%	i	-1.5%	1.1%	i	-1.3%
O=C(COc1ccccc1)N1CCN(c2nnc(-c3ccccc3)c3ccccc23)CC1	?	i	3.4%	-10.8%	i	10.3%
CC(NC(=O)OCc1ccccc1)C(=O)Oc1cc2oc(=O)cc(-c3ccccc3)c2cc1Cl (centres undefined)	6.31µM*	i	8.9%	-0.8%	i	3.3%
Nc1ccc(Cl)c(-c2nc3ncccc3o2)c1	-6.2%	i	2.0%	6.3%	?	0.7%
Cc1cccc(NS(=O)(=O)c2ccc3c(c2)CC(C)N3C(=O)C2CCC2)c1C (centres undefined)	20µM*	i	/	-1.4%	?	/
COC(=O)[C@]12C[C@H](CC(=O)NCC34CC5CC(CC(C5)C3)C4)C(=O)N(Cc3cccc4ccccc34)C1=C[C@H](C1CCCC1)O[C@@H]2C	/	/	/	/	i	/
Cc1ccc(C)c(-c2ccc(=O)n(Cc3ccc(F)cc3Cl)n2)c1	22.4µM*!	i	?	35.2%	?	?
Cc1ccccc1CN1c2ccccc2S(=O)(=O)c2ccccc21	2.5%	i	/	-1.9%	i	/
CC(C)CC(=O)NC(=S)NNC(=O)c1ccc([N+](=O)[O-])cc1	17.8µM*	?	-1.9%	-4.1%	i	?
COc1cc(OC)cc(C(=O)N2CCCc3ccccc32)c1	4.1%	i	2.0%	/	i	9.6%
CCOc1ccccc1NC(=O)c1ccccc1-c1ccccc1	-26.4%[1.82 µM]	i	-1.7%	9.4%	i	-0.1%
